High-throughput results from PubChem BioAssay.
Rows were chosen to be rich in hits. Some 2.6% of all compounds tested hit in one or more screens of this group.
Cruzain inh noDet: blocks cruzain activity in detergent-free assay. purified cruzain, Z-FR-AMC fluorescence, no detergent. Potency, µM, actives largely listed as inhibitors. actives 2.3% (n = 200,000); note: nearly all actives have a fitted effect of over 40% in size
Target sequence (P25779 123-467 limits assumed): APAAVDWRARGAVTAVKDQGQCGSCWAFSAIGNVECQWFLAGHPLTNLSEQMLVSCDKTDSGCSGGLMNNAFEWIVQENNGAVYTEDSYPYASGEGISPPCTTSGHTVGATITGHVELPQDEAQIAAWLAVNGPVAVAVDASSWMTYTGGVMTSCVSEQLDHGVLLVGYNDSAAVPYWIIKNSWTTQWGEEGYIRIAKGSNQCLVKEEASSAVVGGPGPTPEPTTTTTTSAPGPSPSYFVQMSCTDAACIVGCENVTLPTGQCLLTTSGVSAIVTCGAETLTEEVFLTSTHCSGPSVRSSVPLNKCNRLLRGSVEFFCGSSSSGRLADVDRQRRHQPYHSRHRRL
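Purified cruzain at 1.5 nM, pre-incubated 15 min with compound at room temperature in 100 mM sodium acetate pH 5.5, 5 mM DTT, 0.00005% Triton X-100. Reaction started with 2 uM Z-FR-AMC; AMC fluorescence increase over 60 s gives rate.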
Cruzain inh Det: cruzain (T. cruzi) inhibition with detergent; P25779; actives 0.43% (n = 200,000); purified cruzain, Z-FR-AMC fluorescence, 0.01% Triton; AID 1478; Potency, µM, most hits filed as inhibitors; note: nearly all actives have a fitted effect of over 40% in size
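Read-out: AMC fluorescence (360 nm excitation, 450 nm emission), four reads over 2 min, first-to-third difference used. Conditions: cruzain 1.5 nM, Z-FR-AMC 2 uM, pH 5.5 acetate, 5 mM DTT, 0.01% Triton X-100.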
Hits are given with their value; . = inactive; ? = inconclusive. Calls come from the whole dose curve; as a rule, active = well fitted curve in the direction sought with a large enough effect; inconclusive = small, poorly fitted or top-dose-only effect, or another doubt; inactive = no such curve, though single readings can be large; an effect the other way counts as inactive or inconclusive.

SMILES | Cruzain inh noDet | Cruzain inh Det
CC(C)C(=O)Nc1nnc(SCC(=O)N2c3ccccc3CC2C)s1 (stereo unspecified) | 31.6µM | 10µM
N#Cc1nc(-c2cccc3ccccc23)oc1NCCN1CCCCC1 | . | 28µM
CC(=NCc1cccnc1)c1c(O)n(Cc2ccccc2)c(=O)[nH]c1=O | . | .
CCOc1ccccc1NS(=O)(=O)c1ccc2c(c1)CC(C)N2C(=O)C1CC1 (stereo unspecified) | . | .
CCN(C(=O)CSc1nc2ccccc2c2nc(CCn3c(C)nc4ccccc43)nn12)c1cccc(C)c1 | ? | .
CC1CCN(S(=O)(=O)c2ccc(NC(=O)Cn3nnc(-c4ccccc4)n3)cc2)CC1 | ? | .
Cc1ccc(-c2noc(CCC(=O)Nc3ccc(C)cn3)n2)cc1 | 25µM | .
CC1=C(C(=O)N2CCCCC2)C(c2ccc(Cl)cc2)n2c(nc3ccccc32)N1 (stereo unspecified) | . | .
CCc1ccc(CCC(=O)Nc2sc3c(c2C#N)CCCC3)o1 | 25.1µM | .
CC(NC(=O)CSc1nc2c(c(C(F)(F)F)n1)CCc1ccccc1-2)c1ccccc1 (stereo unspecified) | . | .
COC(=O)NC(CCc1ccccc1)C(C(C)=O)C(=O)OC (stereo unspecified) | . | .
CCc1ccccc1NC(=O)Cc1ccc(-n2c(C)nc3cccnc32)cc1 | . | .
Cc1ccc(C(=O)NC(=S)Nc2ccc(NC(=O)c3cccs3)cc2)cc1[N+](=O)[O-] | 10µM | .
O=C(COc1cc(O)c2c(=O)cc(-c3ccccc3)oc2c1)c1ccccc1 | ? | .
COc1ccc(Cn2c(O)c(C=Nc3ccccc3)c3ccccc3c2=O)cc1 | ? | .
CN(C)S(=O)(=O)c1ccc(N2CCCC2)c(C(=O)Nc2nc(-c3ccc(F)c(F)c3)cs2)c1 | . | .
COc1cc(OC)cc(N2C(=O)N(CC(=O)c3ccc(F)cc3)c3ccccc3S2(=O)=O)c1 | ? | .
COc1cc(NC(=O)CN2CCN(c3ccccc3F)CC2)c(C)cc1[N+](=O)[O-] | 25µM | .
O=C(Nc1ccc(NC(=O)c2ccc(S(=O)(=O)c3ccccc3)cc2)cc1)c1ccccc1 | 4µM | .
COc1ccccc1NC(=O)C1=C(C)Nc2nc(-c3ccco3)nn2C1c1cccc(C)c1 (stereo unspecified) | ? | .
CCc1nnc(NS(=O)(=O)c2ccc(NC(=S)NC(=O)/C=C/c3ccc(OC)cc3)cc2)s1 | . | 22µM
COc1ccc(C)cc1NC(=O)NCc1ccc2c(c1)CCN2C(=O)c1ccccc1 | 20µM | .
Nc1ccc(Oc2ccc3nc(-c4ccccc4)c(-c4ccc([N+](=O)[O-])cc4)nc3c2)cc1 | 16µM | .
CCOC(=O)CCc1c(C)c2ccc(OCc3nn[nH]n3)cc2oc1=O | . | .
Cc1csc2nc(-c3ccc(NS(=O)(=O)c4cc(F)ccc4F)cc3)cn12 | 32µM | .
SMILES | Cruzain inh noDet | Cruzain inh Det
CCCOc1ccccc1C(=O)Nc1ccc(-c2nc3ccc(C)cc3s2)cc1 | . | .
O=C(Nc1nc(-c2ccccc2)c(-c2ccccc2)s1)c1ccc(S(=O)(=O)N2CCCCC2)cc1 | 4µM | .
Cc1ccc(-c2cc(-c3ccc(Cl)cc3)c(C#N)c(N)n2)o1 | ? | .
CCc1ccccc1OCCSc1nnc(-c2cc(OC)c(OC)c(OC)c2)o1 | . | .
Cc1ccc(S(=O)(=O)c2nc(-c3ccccc3F)oc2NCc2ccccc2)cc1 | . | .
CCOc1ccc(C(=O)Nc2ccc3c(c2)CCCN3S(=O)(=O)c2ccc(C)cc2)cc1 | ? | .
COc1ccc(NC(=O)Cn2c(=O)n(C(C)C)c(=O)c3oc4ccccc4c32)cc1Cl | . | .
CC1CCN(c2nn3c(=O)c(C(=O)NCc4ccc(Cl)cc4)cnc3s2)CC1 | . | .
COc1ccc(-c2c[n+]3c4n2CCCCC4=C(c2ccc(Br)cc2)C3)cc1 | 10µM | .
CC(C)(C)OC(=O)N1CCC(c2c(C(=O)NCCN3CCOCC3)cnn2-c2ccc(F)cc2)CC1 | . | .
Cc1cc(C(=O)COC(=O)Cc2n[nH]c(=O)c3ccccc23)c(C)n1-c1ccc2c(c1)OCO2 | 25µM | .
CC(C)CNC(=O)COC(=O)CNC(=O)c1cc(Cl)cc([N+](=O)[O-])c1 | 7.9µM | 10µM
CCOC(=O)c1sc(N(Cc2ccccc2)C(=O)COC(=O)c2ccccc2O)nc1C | . | .
CC(C)CNC(=O)c1cc(-c2ccc(Cl)c(Cl)c2)on1 | 13µM | .
O=C(NC(=S)Nc1ccccc1N1CCCC1)c1ccc(-c2cccc([N+](=O)[O-])c2)o1 | 5µM | .
CC1=C(C(=O)Nc2cccc(C(F)(F)F)c2)C(c2ccccn2)n2ncnc2N1 (stereo unspecified) | . | .
Cc1ccc2[nH]c(=O)c(CN(CCc3ccccc3)Cc3nnnn3CC3CCCO3)cc2c1 (stereo unspecified) | . | .
CCc1ccccc1NC(=O)c1sc(-n2nc(C)c(Cc3ccccc3)c2C)nc1C | . | .
Cc1ccc(-c2nc3ccccc3o2)cc1NC(=S)NC(=O)/C=C/c1ccco1 | ? | .
O=C(CNc1cccc2ccccc12)N/N=C/c1ccc([N+](=O)[O-])cc1 | . | .
O=c1c(O)c(-c2cc(O)c(O)c(O)c2)oc2cc(O)cc(O)c12 | 13µM | ?
N#Cc1nc(-c2ccco2)oc1N1CCN(c2cccc(Cl)c2)CC1 | ? | .
CCc1cccc(NC(=O)CSc2n[nH]c(-c3ccccc3Cl)n2)c1 | . | .
Cc1cc(C)c(-c2cc(NC(=O)COC(=O)c3ccc(C#N)cc3)n(-c3ccccc3)n2)cc1C | 15.8µM | .
COc1cccc(-c2cn3c(n2)sc2cc(C(=O)NCCc4ccc(OC)c(OC)c4)ccc23)c1 | . | .
SMILES | Cruzain inh noDet | Cruzain inh Det
CC(C)c1ccc(NC(=O)Cn2nnc(C(=O)NCc3ccc(Cl)cc3)c2N)cc1 | 7.94µM | .
COC(=O)c1sc(-c2ccccc2)cc1NC(=O)Nc1ccccc1Cl | 10µM | .
Cc1cc(C(=O)CN2C(=O)NC3(CCCc4ccccc43)C2=O)c(C)n1Cc1ccco1 (stereo unspecified) | ? | .
COc1ccc(Cn2c(CCC(=O)Nc3ccc(C)cc3C)nc3cccnc32)cc1 | . | .
COc1cc(NC(=O)CC2C(=O)N(c3cccc(C)c3)C(=O)N2Cc2ccc(F)cc2)cc(OC)c1 (stereo unspecified) | . | .
CCOc1ccc(C2SCC(=O)N2c2c(C)n(C)n(-c3ccccc3)c2=O)cc1 (stereo unspecified) | . | .
Cc1cccc(C)c1OC(=O)CSc1nnc(-c2cccs2)o1 | . | .
CC1=C(C(=O)Nc2ccccc2)C(c2ccccn2)n2nc(SCc3ccccc3Cl)nc2N1 (stereo unspecified) | . | .
Cc1ccc(Cn2c(C)c3cnn(CC(=O)NCCc4ccc(Cl)cc4)c(=O)c3c2C)cc1 | . | .
CCOC(=O)c1ccccc1NC(=O)c1cc2c(s1)-c1c(C)cccc1OC2 | . | .
CCn1c(CN2CCCCC2)nc2cc(NC(=O)COc3ccc(C(C)(C)C)cc3)ccc21 | . | .
Cc1nn(C)c2c1c(C(F)(F)F)cc(=O)n2C(C)C(=O)N1CCN(c2ccccc2)CC1 (stereo unspecified) | ? | .
CC(C)C[C@H](NC(=O)OC(C)(C)C)c1nnc(SCc2ccccc2)o1 | . | .
CCOC(=O)C(=O)c1csc(NC(=O)COc2ccc(N(C)S(=O)(=O)c3ccc(F)cc3)cc2)n1 | . | .
Cc1cccc(NC(=O)Nc2cccs2)c1C | . | .
CC(C)OC(=O)c1c(NC(=O)C2c3ccccc3Oc3ccccc32)sc2c1CCCC2 | 6.3µM | .
Oc1ccc(Nc2nc(-c3ccc(Cl)cc3)nc3ccccc23)cc1 | ? | .
O=C1C2C=CC=CC2=NC(=S)N1CCN1CCC(=C(c2ccc(F)cc2)c2ccc(F)cc2)CC1 (stereo unspecified) | 13µM | .
